Bioassay records as filed in PubChem.
Compounds with a hit are over-represented: about 18% of the library has one in this group of screens.
IL-1B inflam inh = blocks inflammasome-driven IL-1 beta release. THP-1 LPS/ATP IL-1B secretion, AlphaLISA, 16 h; stronger effect = lower value. activity change, % at 57.5 µM. actives 4.7% (n = 360,000); in the data active = activity change below about -50%; inconclusive = mostly about -30% to -49%; note: % is set by controls: 0 for no effect and ±100 for the full control effect
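THP-1 cells pretreated 1 hr with compounds (up to 57.5 uM final), then stimulated with LPS (250 ng/mL final) plus ATP (1.25 mM final); secreted IL-1B measured by AlphaLISA after 16 hr, decreased signal indicating inhibition.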
TDP1 cell noCPT = qHTS for Inhibitors of human tyrosyl-DNA phosphodiesterase 1 (TDP1): qHTS in cells in absence of CPT; DT40 Tdp1-/- hTDP1 cells, no CPT, ATP luminescence, 48 h; Potency, µM (doses to about 46.2 µM), for the others: top-dose activity change, negative = growth inhibition, most hits filed as inhibitors; actives 15% (n = 420,000); note: potency is the fitted concentration of half-maximal effect; % is set by controls: 0 for no effect and ±100 for the full control effect; nearly all actives have a fitted effect of over 55% in size
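Camptothecin absent (DMSO only). Human TDP1-complemented DT40 knockout cells, 400 cells/well, 37 °C for minimum 48 hr; ATP measured via CellTiter-Glo, 30 min dark incubation, luminescence.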
TGFb inhibitor = inhibitors of TGF-b signaling. Potency, µM (titrated, usually from 46.1 µM), for the others: at the top dose activity, negative = inhibition, usual class: inhibitors. HepG2 CAGA-GFP TGF-b/SMAD3 reporter, GFP fluorescence, 18 h; TGF-beta stimulated, 500 pg/mL final. actives 1.2% (n = 410,000); note: potency is the fitted concentration of half-maximal effect; % is set by controls: 0 for no effect and ±100 for the full control effect; nearly all actives have a fitted effect of over 65% in size
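TGF-beta reporter screen: HEPG2 CAGA-GFP, 1% FBS, 500 pg/mL TGF-beta final, 18 h; per-cell GFP summed per well; curves fitted and categorized by class.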
TDP1 block = TDP1 (human) enzyme inhibition. Potency, µM (highest dose often 130 µM), for inactives: at the highest dose activity change, negative = inhibition, usual class: inhibitors. recombinant TDP1, AlphaScreen DNA substrate cleavage. actives 0.28% (n = 350,000). Q9NUW8; note: potency is the fitted concentration of half-maximal effect; % is set by controls: 0 for no effect and ±100 for the full control effect; nearly all actives have a fitted effect of over 40% in size
Target sequence (Q9NUW8 whole entry, looked up): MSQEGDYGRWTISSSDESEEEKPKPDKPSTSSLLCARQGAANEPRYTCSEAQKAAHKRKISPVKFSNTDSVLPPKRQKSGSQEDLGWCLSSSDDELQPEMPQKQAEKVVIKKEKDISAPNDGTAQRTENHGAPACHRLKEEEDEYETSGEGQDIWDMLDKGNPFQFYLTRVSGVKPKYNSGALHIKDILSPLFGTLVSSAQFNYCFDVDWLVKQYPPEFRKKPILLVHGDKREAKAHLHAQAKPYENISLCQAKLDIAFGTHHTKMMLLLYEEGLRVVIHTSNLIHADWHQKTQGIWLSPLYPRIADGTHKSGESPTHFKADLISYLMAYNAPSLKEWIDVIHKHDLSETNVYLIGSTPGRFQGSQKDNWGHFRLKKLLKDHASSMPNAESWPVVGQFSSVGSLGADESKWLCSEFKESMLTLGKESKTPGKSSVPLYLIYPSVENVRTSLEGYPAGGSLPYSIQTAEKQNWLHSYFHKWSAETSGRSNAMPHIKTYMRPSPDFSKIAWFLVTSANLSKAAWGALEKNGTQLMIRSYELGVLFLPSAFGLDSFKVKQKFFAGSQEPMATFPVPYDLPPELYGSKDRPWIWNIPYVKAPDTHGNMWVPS
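AlphaScreen read-out: signal falls as enzyme removes the 3' tyrosine-FITC from a 5'-biotinylated DNA oligo (15 nM, 5 min, RT). Enzyme was E. coli-made recombinant Tdp1 at 1 nM, exposed to compound for 15 min beforehand; beads 10 ug/ml, 10 min.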
TDP1 cell CPT = DT40-hTDP1 cell growth loss with CPT; chicken DT40 Tdp1-/-;hTDP1 cells + 20 nM CPT, ATP luminescence, 48 h; Potency, µM (top dose mostly 46.2 µM), without a hit: top-dose activity change, negative = growth inhibition, most hits filed as inhibitors; actives 12% (n = 420,000); note: potency is the fitted concentration of half-maximal effect; % is set by controls: 0 for no effect and ±100 for the full control effect; nearly all actives have a fitted effect of over 55% in size
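Cell growth measured by CellTiter-Glo luminescence after a minimum 48 h, 37 C compound exposure with 20 nM CPT in Tdp1-knockout DT40 cells stably expressing hTDP1, seeded 400/well; qHTS titration format.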
HepG2 tox = kills HepG2 cells in TGF-b inhibitor counter-screen; HepG2 CAGA-GFP viability, ATP luminescence, 18 h; Potency, µM (titrated, usually from 46.1 µM), inactives show at the top dose activity change, negative = cytotoxicity, hits mostly cytotoxic; actives 0.76% (n = 410,000); AID 588856; note: potency is the fitted concentration of half-maximal effect
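HepG2 CAGA-GFP cells (1000/well, DMEM with 1% FBS) received compound, then TGF-beta at 500 pg/mL final, and were incubated 18 hours at 37 degrees C. Viability was read by CellTiter-Glo luminescence. Media-only wells were set as complete cell-killing and DMSO as no toxicity.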
Numbers without * were called inactive; ? = inconclusive; · = no result given. Unless noted, calls come from the whole dose curve; as a rule, active = well fitted curve in the direction sought with a large enough effect; inconclusive = small, poorly fitted or top-dose-only effect, or another doubt; inactive = no such curve, though single readings can be large; an effect the other way counts as inactive or inconclusive.

SMILES	IL-1B inflam inh	TDP1 cell noCPT	TGFb inhibitor	TDP1 block	TDP1 cell CPT	HepG2 tox
CC(C)COP(=O)(OCC(C)C)C(Nc1ccccc1)c1ccc2c(c1)OCO2 (configuration not stated)	-62.3*	?	?	-5.9%	14.6µM*	-13.8%
O=S(=O)(NCCc1csc2nc(-c3ccc(F)cc3)nn12)c1ccc2c(c1)OCCO2	·	23.1µM*	0.0%	2.6%	16.4µM*	-21.9%
COC(=O)C1CSC2c3ccccc3C(=O)N12 (configuration not stated)	-3.6	?	3.7%	·	18.4µM*	9.4%
COc1cc(OC)c(/C=C/c2cc3c4ccccc4ccc3[n+](C)c2)c(OC)c1	·	?	-4.0%	·	-117.3%	-20.1%
Cc1cc(C)cc(OCCSc2nc3ccc(NC(=O)c4cccs4)cc3s2)c1	·	20.6µM*	-32.9%	-2.6%	?	-17.6%
Cn1c(O)c(N=NC(=N)N)c2ccccc21	-3.7	1.7%	11.3%	-1.2%	-0.5%	-3.0%
O=C(COc1ccccc1[N+](=O)[O-])Nc1ccc2oc(=O)ccc2c1	-12.9	1.6%	2.2%	0.2%	-12.2%	-7.3%
CCCOc1ccc(C(=O)OCCN2CCCCC2)c(O)c1	-2.1	-19.5%	0.0%	·	18.3%	-52.9%
CCOC(=O)c1cccc(-n2nnc3c(sc4nc(C)c(Br)c(C)c43)c2=O)c1	·	-5.5%	-2.1%	4.7%	-6.6%	3.8%
COc1ccccc1Cc1c(C(C)(C)C)nc2cc(C)c(Br)c(C)n12	66.9	16.4µM*	·	·	25.9µM*	·
COc1ccc(OC)c(NC(=O)c2c(NCc3ccc(OC)c(OC)c3)sc3c2CCC3)c1	·	16.4µM*	-4.4%	4.7%	14.6µM*	-8.7%
CCn1c2ccccc2c2cc(NC(=O)COc3ccccc3)ccc21	-3.4	23.1µM*	0.0%	3.0%	18.4µM*	-37.8%
CC1CCN(S(=O)(=O)c2ccc3c(c2)N(CC(=O)N2CCN(c4ccccc4)CC2)C(=O)CO3)CC1	·	·	-13.4%	3.8%	·	-7.4%
COc1ccc2nc(NC(=O)C3CC(=O)N(c4ccc5c(c4)OCCO5)C3)sc2c1 (configuration not stated)	-21.1	?	-14.9%	13.8%	?	-7.3%
COc1ccc(-n2c(CNC(=O)c3c(-c4ccccc4)noc3C)nnc2SC)cc1	·	-7.8%	·	·	-12.6%	·
c1ccc(Nc2nc(N3CCCCC3)nc(N3CCCCC3)n2)cc1	-11.4	?	0.0%	1.4%	?	-40.6%
COc1ccc(CCNC(=O)c2cc3c(=O)n4cccc(C)c4nc3n2C)cc1	·	?	4.8%	-1.3%	2.3%	-16.3%
OC(CN1CCNCC1)Cn1c2ccc(Br)cc2c2cc(Br)ccc21 (configuration not stated)	·	·	·	9.3%	·	·
CCN(CC(=O)Nc1c(F)cccc1F)C(=O)Cc1c(C)nc2ccccc2c1C	15.3	?	-14.6%	0.5%	?	-6.6%
COc1ccc(CCNC(=O)CC(c2ccccc2)c2cc(C)ccc2O)cc1OC (configuration not stated)	0.0	13µM*	-1.2%	·	25.9µM*	-8.3%
Cc1ccc(C(=O)Nc2cccc(C(F)(F)F)c2)cc1Nc1ccccn1	27.0	16.4µM*	-0.6%	0.0%	20.6µM*	-2.2%
Cc1cc(NC(=O)/C=C/c2ccc(F)cc2)n(-c2nc3ccccc3[nH]2)n1	7.0	14.6µM*	6.7%	5.4%	?	-23.0%
O=C(CCC1CCCC1)N1CCc2c([nH]c3ccccc23)C1c1ccc(Cl)cc1 (configuration not stated)	·	?	-9.4%	8.1%	?	-30.8%
Cc1nnc(N2CCC(C(=O)NCc3ccc(F)cc3)CC2)c2nn(-c3ccc(Cl)cc3)c(C)c12	·	?	?	-5.6%	16.4µM*	-80.9%
